Data published in PubChem BioAssay (NCI).
Compounds without any hit were thinned out: in the full panel of roughly 79,000, 15% have a hit. Unmarked numbers belong to inactive results. Active and inactive are the calls of the source. Rule as the data show it: active = growth inhibition above about 70%; inactive = the rest. Where a SMILES comes first, the peptide text is derived from it. [ ]: non-standard residue; d: D form. The star is where a group is joined. ξ: configuration not given here. ξD = NC(CC(=O)O)C(=O)O; Boc = CC(C)(C)OC(=O)*; Aib = CC(C)(N)C(=O)O; OtBu = CC(C)(C)O*

Columns and labels:
[1] = NCI Yeast Anticancer Drug Screen. Data for the rad50 strain (AID 155);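 also: 0% = growth of vehicle-only cultures of the same strain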; conditions: S. cerevisiae rad50 strain growth inhibition; at 50.0 µM; stronger effect = higher value
Summary of the method: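 Readout: growth inhibition relative to vehicle-treated cultures. Compound exposure was carried out in a genetically defined yeast strain deficient in DNA damage repair.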

[2] = NCI Yeast Anticancer Drug Screen. Data for the mec2-1 strain (AID 157); conditions: S. cerevisiae mec2-1 strain, at 50.0 µM, stronger effect = higher value
Summary of the method: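 Cells of the genetically defined mec2-1 yeast strain are incubated with test compound. Inhibition of growth is calculated against vehicle-treated controls.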

[3] = NCI Yeast Anticancer Drug Screen. Data for the sgs1 mgt1 strain (AID 161);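 also: 0% = growth of cultures given vehicle only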; conditions: S. cerevisiae sgs1 mgt1 strain, at 50.0 µM, stronger effect = higher value
Summary of the method: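 Mutant yeast exposed to compound; growth scored against vehicle-only wells.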

[4] = NCI Yeast Anticancer Drug Screen. Data for the cln2 rad14 strain (AID 165);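 also: 0% = growth equal to vehicle treated cultures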; conditions: S. cerevisiae cln2 rad14 strain, at 50.0 µM, stronger effect = higher value
Summary of the method: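 The screen exposed genetically defined yeast (cln2 rad14) to test compounds and scored growth inhibition relative to vehicle-treated controls.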

[5] = NCI Yeast Anticancer Drug Screen. Data for the bub3 strain (AID 167); conditions: S. cerevisiae bub3 mutant strain, at 50.0 µM, stronger effect = higher value
Summary of the method: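 Readout: yeast growth inhibition, expressed relative to vehicle-only wells. The test organism is a mutant strain from a panel with lesions in DNA repair or checkpoint genes.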

[6] = NCI Yeast Anticancer Drug Screen. Data for the mlh1 rad18 strain (AID 175); conditions: S. cerevisiae mlh1 rad18 strain growth inhibition; at 50.0 µM; stronger effect = higher value
Summary of the method: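 Compound-treated yeast growth, normalised to vehicle controls. Strain bears defined DNA repair mutations.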

Row | Compound | growth inhibition [1] | growth inhibition [2] | growth inhibition [3] | growth inhibition [4] | growth inhibition [5] | growth inhibition [6]
1 | O=C(NC(COC(=O)c1ccccc1)COC(=O)c1ccccc1)c1ccccc1 | 29.5% | 7.85% | 12.8% | 12.8% | -1.1% | 9.95%
2 | O=C(O)CCc1nc2c(n1Cc1ccccc1)C(=O)c1ccccc1C2=O | 28.4% | 21.3% | 43.3% | 44.7% | 41.1% | 13%
3 | COc1ccc(CC2(C(=O)O)NCCc3cc(O)c(OC)cc32)cc1O (stereo not given) | 16.7% | -3.25% | -13.7% | 4.15% | -0.5% | -5.5%
4 | CCOC(=O)c1c[nH]c(=S)[nH]c1=O | 9.25% | -8.4% | 18.7% | -15.1% | -1.2% | -10.8%
5 | CCNC(=O)CCN(C(=O)O)S(=O)(=O)c1ccc(NC(=O)c2ccccc2)cc1 | -23.2% | -14.8% | -2.55% | 0.25% | -8.7% | -13.9%
6 | O=C(OCc1ccco1)c1ccc([N+](=O)[O-])cc1 | -5.15% | -7.3% | -3.75% | -32.6% | -13.5% | -12.8%
7 | ClC(Cl)=C(Cl)C1(Cl)CC1COCc1ccccc1 (stereo not given) | 45.5% | -10.1% | -4.05% | 17.9% | -7.85% | -3%
8 | COc1ccccc1/C=C1\CCC(CN(C)C)C1=O (stereo not given) | 82.2% (active) | 89.5% (active) | 91.8% (active) | 55.4% | 91.1% (active) | 92.2% (active)
9 | C/C(=C1/N=C(c2ccccc2)OC1=O)c1ccccc1 | 39.5% | 70% (active) | 65.4% | 75.7% (active) | 94.6% (active) | 80.5% (active)
10 | O=C(/C=C/c1ccc(Cl)cc1)c1ccc(Cl)s1 | -52% | -48.8% | -23.1% | -16.2% | -16.1% | -24.9%
11 | O=C(O)CC1CC2CC(=O)C1C2 (stereo not given) | -28.1% | -30.7% | -14.7% | -1.2% | -23.6% | 12.2%
12 | Cc1cc(/C=N/NC(=O)c2ccccc2NC(=O)c2ccccc2Cl)ccc1O | 20.6% | 9.8% | 39.2% | 11.9% | 9.1% | 34.8%
13 | Cc1ccc(C(=O)c2ccccc2C(=O)O)cc1C | 4.35% | -4.35% | -17.9% | -18.4% | 9.2% | -18.6%
14 | O=C(Nc1ccc2ccccc2c1)OC1CCS(=O)(=O)C1 (stereo not given) | -0.75% | -3.9% | 6.1% | 20.4% | -1.8% | -8.25%
15 | CC(C)(O)C(O)COc1c2c(cc3oc(=O)ccc13)OCO2 (stereo not given) | 26.3% | 3.5% | 18.9% | -1.35% | 31.9% | 25.6%
16 | O=C(O)COc1cc(-c2ccccc2)nc2ccc(F)cc12 | -3% | 16.6% | 31.5% | 7.25% | 3.1% | 10.2%
17 | NCc1c(C(N)=O)ncn1Cc1ccccc1 | -0.95% | -3.75% | 5% | -4.15% | 7.4% | -6.05%
18 | CCCCc1c2c(nc3c1CCCC3O)CCCC2 (stereo not given) | -40.4% | -63% | -13.9% | 13.2% | -8.1% | -23.9%
19 | CC(=O)O[C@@H]1[C@H]2[C@@H](OC(=O)c3ccccc3)[C@@H](C)C[C@]2(O)[C@H](OC(C)=O)[C@@]2(C)[C@@H]3C[C@@](C)(OC(C)=O)C[C@@H](OC(C)=O)[C@@]3(OC(C)=O)C[C@@]12C | -7.55% | -7.05% | -3.8% | -32.8% | -6.35% | -50.5%
20 | CC1C2CCC3(CCC4C5(C)CCCC4(CN(CCO)C5)C3C2)C1O (stereo not given) | 2.1% | -24.4% | 5.3% | 13.8% | -2.4% | -8.4%

Row | Compound | growth inhibition [1] | growth inhibition [2] | growth inhibition [3] | growth inhibition [4] | growth inhibition [5] | growth inhibition [6]
21 | O=C(Nc1ccccc1Cl)Oc1ccc(C(=O)c2ccccc2)cc1 | -0.3% | -13.3% | 30.2% | 19.9% | 16.9% | 13.2%
22 | O=C(O)c1c(F)c(F)c(C(=O)O)c(F)c1F | 6.25% | -15.8% | 16.3% | 15.1% | 14.9% | 11.5%
23 | NC(CSc1nc2ccccn2c1[N+](=O)[O-])C(=O)O (stereo not given) | -26.1% | -40.8% | -30.1% | 5.25% | 8.25% | -18%
24 | Cc1c(C(=O)Nc2ccc(Cl)cc2)nc(N)nc1-c1cccc(Cl)c1 | -18.9% | -8.85% | 2.3% | 1.1% | -3.6% | -8.7%
25 | O=C(O)CCNc1ncnc2nc[nH]c12 | -65.5% | -13.2% | -33.5% | -34.6% | 24.4% | -19.9%
26 | Cc1cc(=O)[nH]c(NN2C(Cl)C(=O)C2c2ccc([N+](=O)[O-])cc2)n1 (stereo not given) | 15.8% | -24.2% | 12.7% | 2.7% | 3.85% | -18.8%
27 | O=C(O)CCCCCNCC(CNCCCCCC(=O)O)(C(=O)O)C(=O)O | 7.7% | -2.8% | -2.7% | -8.5% | -1.05% | 5.2%
28 | BrCc1cccc2cccc(CBr)c12 | -5.35% | 17.4% | 10.4% | -10.5% | 9.05% | 2.65%
29 | NC(N)=NNC(=O)C(=O)O | -4.5% | -7.9% | 3.85% | -19.5% | -7.6% | 7.9%
30 | Nc1ccc(S(=O)(=O)CC(=O)N2CCOCC2)cc1 | 6.2% | -10.8% | 8.3% | 17.9% | 4.95% | 22.5%
31 | COC(=O)C(C)(C)NC(=O)C(C)(C)NC(=O)C(CC(=O)OC(C)(C)C)NC(=O)OC(C)(C)C (stereo not given) (Boc-[ξD](OtBu)-[Aib]-[Aib]-OMe) | -29.3% | -16.1% | -21.1% | -7.4% | -18.4% | -28.7%
32 | NCc1ccccc1[N+](=O)[O-] | 11.4% | 6.2% | 3.5% | -1.6% | 3.5% | 12%
33 | O=C1O/C(=C(\Br)c2ccccc2)c2ccccc21 | 52.9% | -1.4% | 55.2% | 4.2% | 29.1% | 31.6%
34 | Cn1c(Cl)c(C=O)c(=O)n(C)c1=O | 17.8% | -4.7% | -5.95% | -0.45% | 7% | -2.55%
35 | N#CCOc1ccc(/C=C/C(=O)c2ccc(Cl)cc2)cc1 | -39.5% | -53.6% | -23.1% | -23.1% | 20.4% | -21.2%
36 | COC1OC(CBr)C(OC(=O)c2ccccc2)C(OC(C)=O)C1OC(C)=O (stereo not given) | -23.9% | -4.6% | -12.2% | 11% | -1.5% | -22.8%
37 | CC(=O)OCCn1c2ccccc2nc2cc3c(cc21)c(Cl)c(=O)c1ccccc13 | 29.6% | 14.3% | 21.1% | 25.6% | -1.6% | 13.4%
38 | CC/C=N/NC(=O)OCC | -9.8% | -4.85% | -13.9% | 1.1% | -3.3% | -6.85%
39 | C=CCOCCC(OCC=C)OCC=C | 1.25% | 7.75% | 4.4% | -23.9% | -1.3% | 8.85%
40 | OCCCCCCCCCCCBr | 28.4% | 4.05% | -3.1% | -27.1% | 9.4% | 17.1%
